Here are results for 14 compounds from PubChem BioAssay (NCI).

This assay is described as follows: NCI Yeast Anticancer Drug Screen. Data for the cln2 rad14 strain (AID 165).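 Further: 0% = growth equal to vehicle treated cultures.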 The note with it: S. cerevisiae cln2 rad14 strain, hits give high values. As to the method:
Growth inhibition of yeast strains with defined genetic alterations is measured as a screen for potential anti-cancer activity. Selected strains with alterations in DNA damage repair or cell cycle control were exposed to compounds and growth inhibition was measured relative to vehicle treated controls. The strain used in this assay is cln2 rad14

Where [1] appears, read: at 5.0 µM (retest, dose inferred, filed as 0.5).
[2] abbreviates: at 50.0 µM (retest, dose inferred, filed as 5.0).

This is part of a sample that, as a whole, favours compounds with a hit. Of some 79,000 tested, about 15% had one in any assay. Unmarked numbers belong to inactive results. Active and inactive are the calls of the source. No stated cut-off is given here; in the data, active means growth inhibition above about 70%; inactive means the rest.

Take `CCCCCCCCCCCC1=C(O)C(=O)C=C(O)C1=O`: the growth inhibition is -11% under setting [1], 88% (active) under setting [2] and 35.9% (at 50.0 µM).

Regarding `O=C1c2ccccc2-c2nc3ccccc3nc21`, the growth inhibition was 25% under setting [1], 52% under setting [2] and 3.35% (at 50.0 µM).

For `COc1ccc(/C=C/C(=O)C(C)(C)Br)cc1`, the growth inhibition by setting is: under setting [1], 52%; under setting [2], 92% (active); (at 50.0 µM) 91.5% (active).

For the compound `CCCCCCCCCCCCCC[N+](C)(CC(=O)[O-])Cc1ccccc1` (configuration not stated), the growth inhibition reads like this: under setting [1], 9%; under setting [2], 99% (active); (at 50.0 µM) 93.8% (active).

For `O=[N+]([O-])c1ccc(=S)[nH]c1`, the growth inhibition is 5% under setting [1], 55% under setting [2] and 37.6% (at 50.0 µM).

For the compound `COc1cc(C2SCC(=O)N2c2ccc(-c3ccc(-n4c(-c5ccccc5)nc5ccccc5c4=O)cc3)cc2)cc(OC)c1OC` (configuration not stated), the growth inhibition under setting [1] is 32%, the growth inhibition under setting [2] was 13% and the growth inhibition (at 50.0 µM) was 52.4%.

For the compound `COP(=O)(OC)/C(=C\C1=CN(C(c2ccccc2)(c2ccccc2)c2ccccc2)CN1)NC=O`, the growth inhibition is, setting by setting: under setting [1], 3%; under setting [2], 7%; (at 50.0 µM) 95.2% (active).

Regarding `COc1ccc(C2c3cc4c(cc3OC(C)(O)C2C)OCO4)c(OC)c1` (configuration not stated), the growth inhibition runs as follows: under setting [1], 5%; under setting [2], 51%; (at 50.0 µM) 89.3% (active).

Regarding `CN(CCc1ccccn1)c1ccc2c(c1)Cc1ccccc1-2`, the growth inhibition is, setting by setting: under setting [1], 0%; under setting [2], 10%; (at 50.0 µM) -2.25%.

Turning to `Oc1c(Br)cc(Br)cc1C1CCCCC1`, the growth inhibition by setting is: under setting [1], 41%; under setting [2], 99% (active); (at 50.0 µM) 89.6% (active).

In the case of `CCC(C)COC(=O)c1ccc(N=Cc2ccc(C=Nc3ccc(C(=O)OCC(C)CC)cc3)cc2)cc1` (configuration not stated), the growth inhibition reads like this: under setting [1], 12%; under setting [2], 12%; (at 50.0 µM) 41%.

For the compound `CC1(Cl)CC(O)C2(CC1Br)C1(C)OC1C1OC1(Br)C2(C)C` (configuration not stated), the growth inhibition by setting is: under setting [1], 33%; under setting [2], 58%; (at 50.0 µM) 42.5%.

As to `O=C(NNc1ccnc2cc(Cl)ccc12)/C(=C\c1ccccc1Cl)NC(=O)c1ccccc1`, the growth inhibition under setting [1] is 8%, the growth inhibition under setting [2] is 22% and the growth inhibition (at 50.0 µM) was 55.4%.

For `COc1ccccc1C(=O)OCC1CCCN2CCCCC12` (configuration not stated), the growth inhibition reads like this: under setting [1], -9%; under setting [2], 8%; (at 50.0 µM) 90.9% (active).
